IL-1B inflam inh: inhibitors of inflammasome signaling (IL-1 beta secretion). THP-1 LPS/ATP IL-1B secretion, AlphaLISA, 16 h; stronger effect = lower value. activity change, % at 57.5 µM. 360,000 tested, 4.7% active. AID 743279; in the data active means activity change below about -50%; inconclusive means mostly about -30% to -49%
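Secreted IL-1B measured by AlphaLISA bead assay after 16 h compound exposure of THP-1 cells; compounds (final up to 57.5 uM) added 1 h before LPS (250 ng/mL) and ATP (1.25 mM) stimulation; lower signal means less secretion.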
VP16 counter: inhibits Gal4-VP16 luciferase reporter, ROR gamma counter-screen; Drosophila S2 Gal4-VP16 UAS-luciferase, luminescence, 20 h; Potency, µM (titrated, usually from 53.6 µM), without a hit: at the highest dose activity, negative = inhibition, actives largely listed as inhibitors; 310,000 tested, 3.5% active;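 further: Gal4-VP16 expression switched on by copper sulfate through the metallothionein promoter; potency means the concentration at half of the fitted maximal effect; nearly all actives have a fitted effect of over 50% in size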
RORg inh: ROR gamma (mouse) transcription inhibition; P51450; Drosophila S2 Gal4-RORgamma UAS-luciferase reporter, 20 h; Potency, µM (series often up to 53.6 µM), for the others: at the top dose activity change, negative = inhibition, most hits filed as inhibitors; 310,000 tested, 5.4% active; AID 2551; further: potency means the concentration at half of the fitted maximal effect; nearly all actives have a fitted effect of over 60% in size
Target sequence (P51450 whole entry, looked up, the tested form may be a part): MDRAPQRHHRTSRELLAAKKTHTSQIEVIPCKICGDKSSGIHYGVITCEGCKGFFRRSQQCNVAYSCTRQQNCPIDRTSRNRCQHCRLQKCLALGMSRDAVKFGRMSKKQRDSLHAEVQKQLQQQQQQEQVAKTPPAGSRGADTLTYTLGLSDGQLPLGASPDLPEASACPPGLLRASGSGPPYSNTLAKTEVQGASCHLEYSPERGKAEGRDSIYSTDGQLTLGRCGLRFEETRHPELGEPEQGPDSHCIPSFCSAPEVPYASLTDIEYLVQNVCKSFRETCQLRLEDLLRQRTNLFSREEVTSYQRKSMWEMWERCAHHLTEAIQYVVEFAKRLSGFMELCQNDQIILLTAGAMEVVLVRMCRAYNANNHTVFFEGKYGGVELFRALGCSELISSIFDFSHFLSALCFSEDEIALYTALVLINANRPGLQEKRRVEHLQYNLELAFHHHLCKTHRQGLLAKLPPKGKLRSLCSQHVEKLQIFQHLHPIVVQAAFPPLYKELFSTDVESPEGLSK
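Stable Schneider cell line, Gal4 DNA-binding domain fused to ROR gamma, UAS-luciferase. Cmpd 1 hr RT → CuSO4 700 uM final → 20 hr RT → luciferase reagent 10 min → luminescence.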
TDP1 cell CPT: DT40-hTDP1 cell growth loss with CPT; Potency, µM (top dose mostly 46.2 µM), without a hit: at the top dose activity change, negative = growth inhibition, most hits filed as inhibitors; 420,000 tested, 12% active; chicken DT40 Tdp1-/-;hTDP1 cells + 20 nM CPT, ATP luminescence, 48 h; AID 686979; further: potency means the concentration at half of the fitted maximal effect; nearly all actives have a fitted effect of over 55% in size
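Cell growth measured by CellTiter-Glo luminescence after a minimum 48 h, 37 C compound exposure with 20 nM CPT in Tdp1-knockout DT40 cells stably expressing hTDP1, seeded 400/well; qHTS titration format.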
LDHA inh: inhibitors of human lactate dehydrogenase A | purified LDHA, NADH/diaphorase-resazurin fluorescence; stronger effect = lower value | activity change, % (values are at about 110 or 230 µM) | 480,000 tested, 0.15% active | AID 1347041; in the data active means activity change below about -30%; inconclusive means mostly about -25% to -30%;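 further: plate controls were DMSO wells for no effect and wells without enzyme for full effect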
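Human LDH5 at 2 nM final in Tris HCl pH 7.4 with 0.06 mM NADH and 0.2 mM pyruvate, reacted 5 minutes at room temperature. Remaining NADH coupled via diaphorase/resazurin; resorufin fluorescence read at 0 and 20 minutes, normalized to enzyme-free and DMSO wells.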
TDP1 cell noCPT: qHTS for Inhibitors of human tyrosyl-DNA phosphodiesterase 1 (TDP1): qHTS in cells in absence of CPT; DT40 Tdp1-/- hTDP1 cells, no CPT, ATP luminescence, 48 h; Potency, µM (highest dose often 46.2 µM), for inactives: top-dose activity change, negative = growth inhibition, actives largely listed as inhibitors; AID 686978, 2013; 420,000 tested, 15% active; further: potency means the concentration at half of the fitted maximal effect; nearly all actives have a fitted effect of over 55% in size
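Cells were dispensed at 400 per well, compounds added by pin tool, plates incubated ≥48 hr at 37 °C, then CellTiter-Glo added for 30 min at room temperature before luminescence reading. Line: DT40 Tdp1-/- complemented with hTDP1; camptothecin omitted.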
Active calls of the source: *; ? = inconclusive; . = no result given; ! = not active in a repeat; [ ] = remark or other dose. An excerpt weighted towards active compounds, which were near 18% of everything screened. Unless noted, the call rests on the fitted dose curve; in most records, active means well fitted curve in the direction sought with a large enough effect; inconclusive means small, poorly fitted or top-dose-only effect, or another doubt; inactive means no such curve, though single readings can be large; an effect the other way counts as inactive or inconclusive. Unless noted, on the % scale 0 is the no-effect control and ±100 the full control effect.

SMILES	IL-1B inflam inh	VP16 counter	RORg inh	TDP1 cell CPT	LDHA inh	TDP1 cell noCPT
Cc1cccc(-n2cc[nH]c2=S)c1C	0	?	-171%	-5%	-4	-16%
O=C(Nc1ccc(Cl)c(Cl)c1)C1CCN(C(=O)c2ccco2)CC1	-19	.	.	16µM*	-6	15µM*
COc1cc(O)c(C(CCN2CCN(c3ccccc3)CC2)c2ccc(N(C)C)cc2)c(OC)c1 (stereo not drawn)	?	-18%	-29%	13µM*	1	21µM*
CCS(=O)(=O)N1CCN(c2ncnc3sc(C)c(C)c23)CC1	22	10%	21%	-24%	2	?
O=C(CN1CCCC1)Nc1ccc(F)cc1	8	-13%	-3%	7%	-1	-21%
Cc1cc(N2CCOCC2)nc2ccc(NC(=O)C3CCCCC3)cc12	.	.	.	13µM*	-7	10µM*
O=C(OCc1cccc([N+](=O)[O-])c1)c1ccc(OC(F)(F)F)cc1	.	.	.	.	4	.
Cn1nc(-c2ccc(OCC(=O)N3CCOCC3)cc2)c2ccccc2c1=O	.	.	.	.	-31*	.
N#Cc1nc(-c2ccco2)oc1N1CCN(C(=O)c2ccc(F)cc2F)CC1	.	.	.	.	6	.
CCC(=O)Nc1nc2nc(C)cc(=O)n2[nH]1	9	?	-14%	-5%	-7	5%
O=C(N/N=C/c1ccc(Cl)cc1Cl)c1cccc(F)c1	?	?	11µM*	?	-10	-20%
CSc1ncccc1C(=O)OCC(=O)c1cc(C)n(C)c1C	-9	.	.	-21%	-9	-30%
C=CCN(Cc1nc(-c2ccccc2)no1)C(=O)c1ccoc1C	-7	-10%	-25%	29µM*	-1	?
Oc1ccc(/C=N/Nc2nc(N3CCCC3)nc(N3CCCC3)n2)cc1O	34	-24%	?	?	10	5.8µM*
Cc1ccc(-c2noc(CN(C3CCCCC3)S(=O)(=O)c3ccc(F)cc3)n2)cc1	.	.	.	?	-2	18µM*
CC(C)CNC(=O)C1(C)CCCN1C(=O)c1cc2ccccc2s1 (stereo not drawn)	0	.	.	-29%	1	-23%
CN(C)CCCN1c2ccccc2Sc2ccccc21	?	-2%	20%	16µM*	-13	18µM*!
CCCNS(=O)(=O)c1cccc(C(=O)Nc2ccc(N3CCCCC3)c3ccncc23)c1	.	.	.	.	81	.
COc1ccc2c(c1)NC(c1cccnc1)=NC(c1ccc(F)cc1)=N2	.	.	.	15µM*	-2	9.2µM*
CCN1CCN(C(c2cccs2)c2c(NC(=O)c3ccccc3)sc(C)c2C)CC1 (stereo not drawn)	.	.	.	.	7	.
Cc1ccc(NS(=O)(=O)c2cc(C)c(C(=O)O)s2)cc1C	.	.	.	.	-2	.
CCC(C)/C(C)=N/NC(=O)c1ccc(CSc2nc3ccccc3s2)cc1 (stereo not drawn)	75	?	?	15µM*	-9	23µM*
S=C(SSC(=S)N1CCOCC1)N1CCOCC1	17	.	.	0.046µM*	12	0.026µM*
COc1cc(/C=N/Nc2nc(N3CCCC3)nc(N3CCCC3)n2)ccc1O	-9	8%	-40%	-28%	3	?
COc1ccc(CCC(C)NC(=O)C2(C#N)CCCC2)cc1 (stereo not drawn)	.	.	.	.	0	.
SMILES	IL-1B inflam inh	VP16 counter	RORg inh	TDP1 cell CPT	LDHA inh	TDP1 cell noCPT
Cc1ccc(CN2CCSc3ccc(C(=O)N4CCN(c5ccccc5)CC4)cc32)cc1	.	.	.	?	-1	-24%
COc1ccc(CN2CCN(S(=O)(=O)c3ccc(NC(C)=O)cc3)CC2)c(OC)c1OC	-4	-11%	4%	16µM*	-17	?
N/C(Cc1ccccc1)=N\OC(=O)c1cccc2ccccc12	22	8.9µM*	-7%	?	-4	?
Cc1ccc([N+](=O)[O-])cc1CN1CCN(c2ncc(Cc3ccccc3)cn2)CC1	58	.	.	?	-2	?
Cc1ccc(CN2CCCN(Cc3c(C)cc(C)cc3C)S2(=O)=O)cc1	3	4%	-9%	4%	-6	?
CC(=O)n1cc(/C=N/NC(=O)c2ccccc2O)c2ccccc21	?	3.5µM*	2.8µM*	-5%	4	10%
CC(=O)Nc1ccc(Nc2cc(C(C)C)nc3c(-c4ccccc4)cnn23)cc1	.	.	.	.	-16	.
Cc1ccc(-c2nc3c(C)cccn3c2Nc2ccccc2C)s1	.	.	.	21µM*	-4	?
Cc1ccc(Nc2nc(-c3ccc4[nH]c(=O)oc4c3)cs2)cc1F	.	.	.	.	10	.
CCOc1ccccc1NC1=CC(=O)CC(c2ccccc2)C1 (stereo not drawn)	19	-2%	3%	?	-8	13µM*
O=c1cc(N2CCCN(c3ccc(C(F)(F)F)cn3)CC2)nc2ccccn12	.	.	.	.	0	.
Clc1ccc(-c2nnc(CSc3nnc4ccccn34)o2)cc1	.	.	.	.	12	.
CC(C(=O)N1CCNC1=O)N(C)Cc1ccc(Cl)cc1Cl (stereo not drawn)	.	.	.	.	-4	.
Cn1c(SCC(=O)NCc2ccco2)nnc1-c1ccc2c(c1)OCCO2	.	.	.	.	6	.
O=C(O)C/C(=C/c1ccc(Cl)cc1)c1nc2ccccc2s1	.	.	.	.	5	.
Cc1cc(Cl)ccc1OCC(=O)N[C@@H](Cc1ccccc1)c1nc2ccccc2[nH]1	16	?	?	21µM*	-9	16µM*
COc1ccc(C(=O)c2[nH]c(N)c(C(=O)NCCc3c[nH]c4ccccc34)c2-c2c(F)cccc2Cl)cc1	-9	.	.	16µM*	-9	15µM*
Cc1ccc2sc(N3CCN(C(=O)CCS(=O)(=O)c4ccc(Cl)cc4)CC3)nc2c1C	.	.	.	4.1µM*	-5	2.3µM*
COc1cc(C(C)=O)ccc1OCC(=O)Nc1ccccc1N1CCCC1	-21	-1%	5%	?	1	?
O=C1NC[C@H](Cc2ccc(O)cc2)N(C[C@@H]2CCCN2C[C@H](Cc2ccccc2)N2C[C@H](Cc3ccc(O)cc3)N(CC3CCCCC3)C(=O)C2=O)C1=O	-1	.	.	?	-2	?
Cc1[nH]n(-c2nc3ccccc3[nH]2)c(=O)c1CCc1ccccc1	.	.	.	.	-24	.
COCCN(C(=S)Nc1c(C)cc(C)cc1C)C(C)c1cccnc1 (stereo not drawn)	-6	-5%	?	?	-3	-53%
CC/C(=C\c1ccc(N(C)C)cc1)c1ccncc1	-64*	.	.	23µM*	6	?

High-throughput results deposited in PubChem by National Center for Advancing Translational Sciences (NCATS).
